# Experimental data: PubChem BioAssay (NCATS)
# Records with an inconclusive call do not appear. Entries that show only a call come without a potency. Unmarked numbers belong to inactive results. The source made the active and inactive calls. The call rests on the fitted dose curve; in most records, active means well fitted curve in the direction sought with a large enough effect; inconclusive means small, poorly fitted or top-dose-only effect, or another doubt; inactive means no such curve, though single readings can be large; an effect the other way counts as inactive or inconclusive.
# What was measured:
# [1] = target: Cellular tumor antigen p53 (Homo sapiens) (UniProt P04637); experiment: Primary qHTS for small molecule compounds that upregulate eGFP-tagged delta133p53alpha (in N-terminal) cells. (AID 2060322); conditions: NCI-H358 eGFP-delta133p53alpha fluorescence, 24 h; activation: stronger effect = higher value; further: nearly all actives have a fitted effect of over 75% in size; further: potency means the concentration at half of the fitted maximal effect;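 on activation: cells pre-induced with doxycycline then dosed without doxycycline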
# Sequence of Cellular tumor antigen p53 (Homo sapiens) (P04637 whole entry, looked up): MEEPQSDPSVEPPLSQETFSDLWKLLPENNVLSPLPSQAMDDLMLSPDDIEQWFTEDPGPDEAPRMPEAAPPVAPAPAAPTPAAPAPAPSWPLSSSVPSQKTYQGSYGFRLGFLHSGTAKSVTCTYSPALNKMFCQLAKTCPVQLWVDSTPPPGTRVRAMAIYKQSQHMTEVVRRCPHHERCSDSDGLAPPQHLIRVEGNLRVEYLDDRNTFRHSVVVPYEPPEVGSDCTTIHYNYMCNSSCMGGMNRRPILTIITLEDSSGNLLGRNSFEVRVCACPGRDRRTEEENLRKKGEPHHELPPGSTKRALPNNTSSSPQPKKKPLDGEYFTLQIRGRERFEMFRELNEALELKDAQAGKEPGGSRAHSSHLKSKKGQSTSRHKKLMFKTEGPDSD
# In short: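 NCI-H358 cells pre-induced 24 h with 10 ng/ml doxycycline for eGFP-delta133p53alpha, plated dox-free and exposed 24 h at 37C to titrated compounds. Fixed, Hoechst-stained; gated GFP peak intensity by laser scanning cytometry, normalized to DMSO (0%) and 57.5 uM 5-azacytidine (100%).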
# [2] = target: Aldehyde dehydrogenase, mitochondrial (Homo sapiens) (UniProt P05091); experiment: qHTS for Inhibitors of the Aldehyde Dehydrogenase Family (ALDH2) Primary screen (AID 2061308); conditions: ALDH2 enzyme inhibition qHTS, 1536-well; series mostly up to 56 µM; further: nearly all actives have a fitted effect of over 55% in size
# [3] = target: Retinaldehyde dehydrogenase 3 (Homo sapiens) (UniProt P47895); experiment: qHTS for Inhibitors of the Aldehyde Dehydrogenase Family (ALDH1A3) Primary screen (AID 2061315); conditions: ALDH inhibition qHTS; series mostly up to 56 µM
Compound,activation [1] [%],Potency [2],Potency [3],Potency [1],"activity change, negative = inhibition [2]","activity change, negative = inhibition [3]"
Cc1ncc(CCCN(C)C)cc1Nc1ncc2c(n1)-c1ccc(C(F)(F)F)cc1NC(=S)C2,22.3,inactive,inactive,,,
CN1c2ccccc2C(=O)N2CCC3c4ccccc4NC3C21 (configuration not stated),,inactive,inactive,1.66 µM (active),,
C[C@@H](c1nc(-c2ccc(C#N)cc2)cs1)[C@](O)(Cn1cncn1)c1cc(F)ccc1F,-2.33,inactive,inactive,,,
COC(=O)C1=CO[C@@H](O[C@@H]2O[C@H](CO)[C@@H](O)[C@H](O)[C@H]2O)[C@@H]2[C@@H](C(=O)OC)[C@@H](O)C(O)[C@H]12 (some centres not stated),-19.8,inactive,inactive,,,
C[C@@H]1O[C@@H](O[C@H]2[C@H](O[C@H]3CC[C@@]4(C)C(CC[C@]5(C)C4CC=C4C6CC(C)(C)CC[C@]6(C(=O)O[C@@H]6O[C@H](CO[C@@H]7O[C@H](CO)[C@@H](O[C@@H]8O[C@@H](C)[C@H](O)[C@@H](O)[C@H]8O)[C@H](O)[C@H]7O)[C@@H](O)[C@H](O)[C@H]6O)CC[C@]45C)[C@]3(C)CO)OC[C@H](O)[C@@H]2O)[C@H](O)[C@H](O)[C@H]1O (some centres not stated),3.82,,,,15.8% [at 11.2 µM],17.4% [at 11.2 µM]
C/C1=C\CCC(C)CCO[C@@H]2O[C@H](CO[C@@H]3OC[C@H](O)[C@H](O)[C@H]3OC1=O)[C@@H](O)[C@H](O)[C@H]2O (some centres not stated),-24.1,inactive,inactive,,,
COC(=O)C1=COC(OC2OC(CO)C(O)C(O)C2O)C2C(C)C(OC(=O)/C=C/c3ccc(O)cc3)C(O)C12 (configuration not stated),-8.93,inactive,inactive,,,
C=C1C(=O)OC2/C=C(\C)CC/C=C(\C)CC(OC(C)=O)C12 (configuration not stated),,inactive,inactive,26.9 µM (active),,
C=C[C@@]1(C)CCC2C(=CCC3[C@]2(C)CCC[C@@]3(C)C(=O)O)C1 (some centres not stated),-12.2,inactive,inactive,,,
O=C(c1ccccn1)N(Cc1cccs1)C1(C(=O)NC2CCCCC2)CCCCC1,-1.67,inactive,inactive,,,
C=C1CC[C@@H]2C(C)(C)CCC[C@@]2(C)[C@@H]1CC/C(=C/C(=O)OC)COC(C)=O,-31.3,inactive,inactive,,,
CC(=O)NC(C(=O)O[C@H]1CCC(C)(C)[C@@H]2CC=C3C(=O)OCC3(O)[C@@]12C)C(C)C (some centres not stated),20.6,inactive,inactive,,,
CCC[C@@H]1C[C@@H](C(=O)N[C@@H]([C@H]2O[C@H](SC)[C@H](O)[C@@H](O)[C@@H]2O)[C@@H](C)O)N(C)C1,7,inactive,inactive,,,
C=C1CCC2C(OC(=O)C2(O)COC(C)=O)C2C(=C)C(O)CC12 (configuration not stated),-3.82,inactive,inactive,,,
C=C1OC2CC(C(=O)O)C=CC2NC1=O (configuration not stated),-19.8,inactive,inactive,,,
C[C@@]1(O)[C@H](O)[C@@H](CO)O[C@H]1n1ccc(N)nc1=O,0.333,inactive,inactive,,,
N#CC1C(=O)N=C(c2cc(Cl)ccc2O)C=C1c1cc(OCc2ccccc2)cc(OCc2ccccc2)c1 (configuration not stated),-17.7,inactive,inactive,,,
CC1(C)OC(=O)C=C[C@@]2(C)C1CC(=O)[C@]1(C)C2CC[C@@]2(C)[C@H](c3ccoc3)OC(=O)[C@H]3O[C@]321 (some centres not stated),-19.1,inactive,inactive,,,
CC1(C)CC[C@]2(C(=O)O[C@@H]3O[C@H](CO)[C@@H](O)[C@H](O)[C@H]3O)CC[C@]3(C)C(=CCC4[C@@]5(C)CC[C@H](OC6OC(C(=O)O)C(OC7OC(CO)C(O)C(O)C7O)C(O)C6O)C(C)(C)C5CC[C@]43C)C2C1 (some centres not stated),-16.8,inactive,inactive,,,
CC1(C)CCC2(C(=O)OC3OC(COC4OC(CO)C(O)C(O)C4O)C(O)C(O)C3O)CCC3(C)C(=CCC4C5(C)CCC(OC6OCC(O)C(O)C6O)C(C)(C)C5CCC43C)C2C1O (configuration not stated),-11.5,inactive,inactive,,,
COc1ccnc2[nH]cc(C(=O)C(=O)N3CCN(C(=O)c4ccccc4)CC3C)c12 (configuration not stated),-3,inactive,inactive,,,
O=C(C[C@@H]1C(C(=O)O)=CO[C@@H](O[C@@H]2O[C@H](CO)[C@@H](O)[C@H](O)[C@H]2O)/C1=C\CO)OCCc1ccc(O)c(O)c1,-14.3,inactive,inactive,,,
COc1c2c(c(C)c3c1C(=O)OC3)O[C@@]1(C)CC(O)C(C(C)(C)O)[C@](C)(CCC(=O)O)[C@H]1C2 (some centres not stated),-9.16,inactive,inactive,,,
CC(=O)N[C@H](Cc1c[nH]c2ccccc12)C(=O)OCc1cc(C(F)(F)F)cc(C(F)(F)F)c1,14.3,inactive,inactive,,,
